Screens deposited in PubChem by several laboratories.
Hits are enriched below; roughly 21% of the tested compounds scored in any of these assays.
MRP-1 activ – H69AR viability gain despite doxorubicin, primary screen, MRP-1 activator project, H69AR cells, CellTiter-Glo; viability rescue; viability increase, % at 10 µM; 0.61% of 140,000 active;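 active = viability gain under doxorubicin at or above a set limit, the compound median plus 3 SD, cut at about 4.7% in these data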;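 note: MRP-1 overexpressing cells given doxorubicin 25 µM after compound pretreatment; 18-22 h compound pretreatment then 72 h with doxorubicin before readout; 0% = doxorubicin-only wells and 100% = vehicle-treated cells without doxorubicin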
CYP2C9 inh – blockers of cytochrome P450 2C9 activity – biochemical, luminescence, ADME assay, primary screen; 20% of 96,000 active; inhibition, % at 5 µM; P11712; CYP2C9 Supersomes, luciferin-H conversion;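 active = blocking of liver enzyme CYP2C9 beyond about 50% at 5 µM, limit read from the data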
Target sequence (P11712 whole entry, looked up): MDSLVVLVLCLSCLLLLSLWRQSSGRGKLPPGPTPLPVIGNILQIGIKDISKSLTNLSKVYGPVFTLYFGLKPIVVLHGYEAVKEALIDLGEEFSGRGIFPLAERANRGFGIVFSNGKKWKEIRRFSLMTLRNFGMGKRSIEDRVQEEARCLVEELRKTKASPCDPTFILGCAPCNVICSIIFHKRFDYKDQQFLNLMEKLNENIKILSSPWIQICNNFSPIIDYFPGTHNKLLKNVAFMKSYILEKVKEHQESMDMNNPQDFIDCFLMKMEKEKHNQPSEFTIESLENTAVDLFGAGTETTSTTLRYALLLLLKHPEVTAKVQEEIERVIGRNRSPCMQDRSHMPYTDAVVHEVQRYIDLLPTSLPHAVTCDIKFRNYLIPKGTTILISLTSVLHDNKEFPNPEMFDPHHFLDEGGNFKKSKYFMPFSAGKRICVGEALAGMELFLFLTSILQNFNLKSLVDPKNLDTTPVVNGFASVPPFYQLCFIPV
CYP2C9 activ – human CYP2C9 activators, primary screen, biochemical, luminescence. recombinant CYP2C9, luciferin-H conversion; hits give high values; factor 1 = untreated enzyme, 0 = blocked. activation factor at 5 µM. 1.4% of 96,000 active. Cytochrome P450 2C9 (Homo sapiens), P11712. AID 1024, 2008;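 active = activation factor of 2 or more for CYP2C9 at a 5 µM dose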;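 note: 0 = sulfaphenazole-blocked wells and 1 = vehicle-only wells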
MRP reversal – reversal of MRP1-mediated doxorubicin resistance, primary screen, H69AR cells, doxorubicin co-treatment; H69AR cells + 2 uM doxorubicin, CellTiter-Glo, 72 h; differential viability (reversal), % at 10 µM; 0.04% of 85,000 active; AID 602, 2007;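 active = viability drop by adding the cancer drug above about 55%, with treated viability meeting a 40% cutoff, limit read from the data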;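 note: viability without doxorubicin minus viability with 2 µM doxorubicin for each compound; larger differential means the compound sensitizes cells more to doxorubicin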
CYP2C19 activ – human CYP2C19 activators, primary screen, biochemical, luminescence; 96,000 tested, under 10 active; Cytochrome P450 2C19 (Homo sapiens), P33261; recombinant CYP2C19, luciferin-H EGE luminescence; hits give high values; 0 = fully inhibited enzyme, 1 = untreated enzyme; activation factor at 5 µM;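 active = activation factor of at least 2 at 5 µM in the primary screen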;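 note: 0 = wells with 2.5 mM tranylcypromine and 1 = vehicle-only wells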
CYP2C19 inh – blockers of cytochrome P450 2C19 activity – biochemical, luminescence, ADME assay, primary screen; P33261; CYP2C19 Supersomes, luciferin-H EGE luminescence, 30 min; inhibition, % at 5 µM; 21% of 96,000 active; AID 778, 2007;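 active = CYP2C19 inhibition above a set limit at 5 µM in the primary screen, cut at about 50% in these data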;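 note: plate controls were negative control wells for no effect and 2.5 mM tranylcypromine positive control for full effect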
The depositor's hits bear a star; x = no result given.

SMILES	MRP-1 activ	CYP2C9 inh	CYP2C9 activ	MRP reversal	CYP2C19 activ	CYP2C19 inh
COC(=O)C(C(=O)OC)C(C[N+](=O)[O-])c1ccc(O)c(OC)c1 (stereo not given)	-4.1	x	x	x	x	x
CCc1nc(N2CCN(Cc3ccc4c(c3)OCO4)CC2)c2oc3ccccc3c2n1	-4.0	51.4*	0.5	x	0.7	32.0
CCOc1ccc(S(=O)(=O)NCCCN2CCOCC2)cc1	-0.5	-23.9	1.2	-6.8	1	0.8
O=S(=O)(NCC(c1cccnc1)N1CCN(c2ccccc2)CC1)c1cc(F)ccc1F (stereo not given)	-1.8	37.6	0.6	-0.2	0.6	36.2
COc1ccc(-c2nc(C(F)(F)F)c(OC)o2)cc1OC	1.2	x	x	x	x	x
C=C(C)c1cccc(C(C)(C)NC(=O)Nn2cnnc2)c1	-0.3	50.5*	0.5	-10.2	0.3	73.4*
Cc1nn(-c2ccccc2)c(Cl)c1/C=C/C(=O)c1ccccc1	-2.8	65.8*	0.3	x	0.3	70.3*
O=C(CSC1=NCCN1)C1COc2ccccc2O1 (stereo not given)	-0.8	66.9*	0.3	-14.3	0.4	60.6*
OC(Cn1ccnc1)c1ccc(Cl)cc1Cl (stereo not given)	-2.4	94.8*	0.1	6.4	0	98.9*
COc1cccc(OC)c1C(=O)Nc1cc(Cl)ccc1N1CCOCC1	-3.9	61.7*	0.4	17.5	0.6	41.4
CC(C)CCNc1nnnc2c1sc1nc(N3CCOCC3)c3c(c12)CC(C)(C)SC3	0.0	84.6*	0.2	-24.4	0.6	36.9
COc1cccc(-c2cn3nc4c(nc3n2)CCCC4)c1	-3.0	50.4*	0.5	1.2	0	95.7*
O=S(=O)(Nc1nc2ccccc2nc1Nc1ccc2c(c1)OCCO2)c1cccs1	0.7	93.1*	0.1	2.6	0.9	13.8
O=C(CCC(=O)Nc1ccccc1)NNC(=O)COc1ccccc1	-1.1	x	x	x	x	x
Oc1c(C(c2ccco2)N2CCN(C(c3ccccc3)c3ccccc3)CC2)sc2ncnn12 (stereo not given)	-3.9	93.6*	0.1	-8.5	0	95.1*
Cc1ccc2oc(=O)n(CCCOc3ccccc3)c2c1	0.5	46.0	0.5	x	0.1	94.1*
CCOC(=O)N/N=C\C=C\c1ccc2c(c1)OCO2	0.4	x	x	x	x	x
Cc1cc(Nc2ccccc2Cl)n2nnnc2n1	-0.7	6.1	0.9	x	0.9	11.2
Cc1nc(SCc2cccc(Oc3ccccc3)c2)n[nH]1	-3.0	25.8	0.7	9.1	0.6	40.1
C=CCn1c(SCC(=O)N2CC(=O)Nc3ccccc32)nc2scc(-c3cccs3)c2c1=O	-1.9	83.0*	0.2	1.5	0.4	62.6*
CCOC(=O)c1c(NC(=O)CC2Sc3ccc(C(F)(F)F)cc3NC2=O)sc(C)c1C (stereo not given)	-2.3	x	x	x	x	x
CN(C)c1ccc(N=Nc2ccccc2C(=O)OCC(=O)N(C)c2ccccc2)cc1	-2.5	x	x	x	x	x
O=C(NC(=S)Nc1ccccc1)c1cc(-c2ccccc2)nc2ccccc12	-1.3	23.6	0.8	x	0.8	24.4
Cc1cc(N2C(=O)C(=O)/C(=C(/O)c3ccc(F)cc3)C2c2cccc(Br)c2)no1 (stereo not given)	-2.3	61.4*	0.4	5.1	0.8	20.0
CC(=O)Nc1ccc(S(=O)(=O)N2CCN(c3cccc(C)c3C)CC2)cc1	-3.9	75.4*	0.2	-40.3	0.6	40.3
SMILES	MRP-1 activ	CYP2C9 inh	CYP2C9 activ	MRP reversal	CYP2C19 activ	CYP2C19 inh
Cc1cc(NC(=O)CN2CCN(c3ccccc3F)CC2)nc2c1c(=O)oc1ccccc12	x	x	x	-4.9	x	x
S=C(NC1CCCCC1)N1CCN(C/C=C/c2ccccc2)CC1	-3.5	x	x	x	x	x
CCOC(=O)CC(N)c1ccc(OC)cc1 (stereo not given)	-2.2	-1.1	1	4.6	0.9	6.1
CC(=O)Nc1cccc(NC(=O)c2ccco2)c1	-1.0	-12.5	1.1	-4.2	1.1	-7.8
CC1CN(C(=O)CN2C(=O)NC3(CCCCCC3)C2=O)CC(C)O1 (stereo not given)	0.0	-7.6	1.1	7.7	1.1	-5.1
COc1ccc(Cl)cc1NC(=O)CN(C1CCCCC1)S(C)(=O)=O	-3.4	90.4*	0.1	-16.8	0	98.7*
